Screening results from PubChem.
Only some compounds are listed: those with a hit (about 2.3% of all), similar ones and a draw of the others.
CHO-K1 Ca PAM: counter-screen for M1 PAMs: effect in parental CHO-K1 cells; ATP EC20, Fluo-8 calcium fluorescence; 0% at ATP EC20, 100% at ATP max; activation, % at 3 µM; 0.02% of 360,000 active;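 active means activation above the run cutoff, the mean activation of all test compounds plus 3 SD, cut at about 40% in these data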;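 further: peak over basal fluorescence ratio in a 140 s read after ATP addition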
M1 ag parental: counter-screen for M1 agonists: effect in parental CHO-K1 cells. 0.48% of 360,000 active. activation, % at 3 µM. Fluo-8 calcium fluorescence; scaled to maximal ATP response, vehicle zero; in the data active means activation above about 15%;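 further: untransfected CHO-K1 host cells lacking M1 receptor as counterscreen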
CHO-K1 Ca antag: M1 antagonist counterscreen hit in parental CHO-K1 cells; AID 602250; inhibition, % at 3 µM; ATP-induced calcium, Fluo-8 fluorescence; 0.6% of 360,000 active;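 active means inhibition above a per-plate cutoff, the plate's mean sample inhibition plus 3 SD, cut at about 24% in these data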;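 further: 0% = DMSO plus EC80 ATP and 100% = DMSO alone without ATP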
M1 ag: activates human CHRM1 receptor. CHO-K1 hM1, Fluo-8 calcium fluorescence, agonist mode; 0% DMSO, 100% acetylcholine EC100. 0.33% of 360,000 active. P11229. AID 588814. activation, % at 3 µM;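 active means activation above the run's mean compound activation plus 3 SD, cut at about 16% in these data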;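 further: peak over basal fluorescence ratio within a 140 s kinetic read after compound addition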
Target sequence (P11229 whole entry, looked up): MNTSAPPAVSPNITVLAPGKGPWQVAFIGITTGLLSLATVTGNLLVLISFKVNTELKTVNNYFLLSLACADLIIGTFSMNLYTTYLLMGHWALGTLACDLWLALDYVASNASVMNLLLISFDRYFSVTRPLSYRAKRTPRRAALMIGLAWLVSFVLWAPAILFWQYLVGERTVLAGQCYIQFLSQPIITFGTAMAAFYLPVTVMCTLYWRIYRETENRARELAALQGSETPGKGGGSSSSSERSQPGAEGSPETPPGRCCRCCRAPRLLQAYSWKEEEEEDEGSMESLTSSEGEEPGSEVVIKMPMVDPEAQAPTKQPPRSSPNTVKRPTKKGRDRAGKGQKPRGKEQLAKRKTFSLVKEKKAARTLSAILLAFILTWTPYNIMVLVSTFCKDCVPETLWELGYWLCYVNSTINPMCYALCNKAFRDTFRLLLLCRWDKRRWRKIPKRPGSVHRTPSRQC
CHRM1 antagonist: antagonists of human M1 muscarinic receptor; P11229; CHO-K1 hM1, Fluo-8 calcium fluorescence, ACh EC80 antagonist; inhibition, % at 3 µM; 1.3% of 360,000 active;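 active means percent inhibition above its own plate's cutoff, namely the mean of that plate's compound wells plus 3 SD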;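 further: peak over basal fluorescence ratio during 140 s after agonist addition; 0% = ACh EC80 plus DMSO and 100% = DMSO alone without agonist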
M1 PAM: positive allosteric modulators of human M1 muscarinic receptor. P11229. activation, % at 3 µM. 0.088% of 360,000 active. CHO-K1 hM1, Fluo-8 calcium fluorescence, ACh EC20; 0% = ACh EC20, 100% = maximal ACh; in the data active means activation above about 19%, passing the limit was not always enough
Numbers without * were called inactive; nt = no result shown.

SMILES | CHO-K1 Ca PAM | M1 ag parental | CHO-K1 Ca antag | M1 ag | CHRM1 antagonist | M1 PAM
CSc1ccc(CN2CCC(CO)(Cc3ccc(Cl)cc3)CC2)cc1 | 11 | 3 | -3 | -2 | 56* | -23
COc1ccccc1CCNC(=O)C(=O)c1cn(CC(=O)N2CCCC2)c2ccccc12 | 21 | 2 | -11 | -5 | -6 | 12
S=C(NCCc1ccccc1)Nc1ccc(Cl)cc1 | 10 | 9 | 6 | -9 | 13 | -10
O=C(Nc1cccc(Oc2ccccc2)c1)c1ccc(-n2cncn2)c2ccoc12 | 20 | 3 | -7 | -1 | -17 | 2
CCOc1cc(S(=O)(=O)NC2CCCCC2)ccc1F | 10 | 24* | 7 | -5 | 4 | 0
O=C(c1cc(N2C(=O)C3C4CCC(C4)C3C2=O)ccc1Cl)N1CCN(c2ccccc2)CC1 (stereo not drawn) | 10 | 23* | -1 | -5 | 7 | -8
O=C1CCC[C@@H]2[C@@H](Cc3ccccc3)[C@H](N3CCN(c4ccccc4)CC3)C[C@@H]3CCN1[C@@H]32 | 6 | 0 | -22 | -9 | -6 | 2
C=CC[n+]1ccc(/C=C2\C=Cc3cc(C)ccc3N2CC)c2ccccc21 | -22 | 7 | 49* | -3 | 44* | -13
CC1CC(C)CN(CC(=O)N2CCCc3c2c(=O)oc2ccc(OCc4ccccc4)cc32)C1 (stereo not drawn) | 21 | 0 | -8 | -6 | 1 | -9
COc1cccc(C(=O)Nc2cc(C)ccc2NC(=O)COc2ccccc2)c1 | -2 | 1 | -9 | -10 | 48* | -17
CCOC(=S)SCC(=O)Nc1nc(-c2ccccc2)cs1 | 19 | 5 | -8 | -6 | -8 | 6
CCN=C(Nc1ccc2c(c1)OCO2)SC1CC(=O)N(c2ccc(OC)cc2)C1=O (stereo not drawn) | 10 | 4 | 4 | 0 | 27* | -7
COc1ccc(Cl)cc1-c1nc(-c2ccc(NC(=O)c3ccncc3)cc2)no1 | 18 | 0 | -2 | -3 | 0 | 1
CC1(C(=O)NS(=O)(=O)c2cccs2)CCN1C(=O)c1ccccc1CCc1ccccc1 (stereo not drawn) | -16 | 0 | 23 | -4 | -8 | 1
Cn1c(N)c(C(=O)COC(=O)/C=C/c2cccc(Cl)c2)c(=O)n(C)c1=O | 9 | 0 | 1 | -2 | -12 | 8
O=C(C1CCN(S(=O)(=O)c2cccc3nsnc23)CC1)N1CCn2c1nc1ccccc12 | 8 | 3 | -13 | 17* | -26 | 12
CCOc1ccc(S(=O)(=O)N(CC(=O)Nc2cccnc2)c2ccc(F)cc2)cc1 | -17 | 6 | 3 | -1 | 4 | -3
CC1=C(C(=O)N(C)C)CC(CC(=O)NCCCCc2ccccc2)C(=O)N1Cc1ccc(F)cc1 (stereo not drawn) | -3 | 0 | 20 | 35* | 8 | -15
CCOC(=O)c1cc(C)n(-c2c(C)n(C)n(-c3ccccc3)c2=O)c1C | 4 | 1 | -4 | -5 | 34* | -14
CCCCN(C(=O)c1cccc(S(=O)(=O)N(CC)c2ccccc2)c1)c1c(N)n(CCCC)c(=O)[nH]c1=O | 4 | 0 | -4 | 1 | -13 | 15
O=[N+]([O-])c1ccc(S(=O)(=O)Nc2ccncc2)cc1 | 1 | -1 | -9 | -4 | -7 | 2
CCOC(=O)C1(Cc2cccc(OC)c2)CCN(C/C=C/c2ccc(OC)cc2)CC1 | -13 | 4 | 20 | -13 | 33* | -30
Clc1cccc(-c2ccc3nccn3c2)c1Cl | -9 | 1 | 10 | -7 | -13 | 1
CCCCN(CCCC)/C(N)=N/c1nc(C)cc(C)n1 | -11 | 0 | -3 | -8 | 2 | 0
Cn1c2[n+](c3ccc(Cl)cc3c1=O)Cc1ccccc1-2 | 5 | 16* | 4 | -3 | 13 | -6
SMILES | CHO-K1 Ca PAM | M1 ag parental | CHO-K1 Ca antag | M1 ag | CHRM1 antagonist | M1 PAM
Cc1ccc(S(=O)(=O)NC(CC(C)C)C(=O)Oc2ccc3c4c(c(=O)oc3c2)CCC4)cc1 (stereo not drawn) | -12 | 3 | 25* | -4 | 43* | -19
O=C(CN1CCCCC1)NCC1(c2ccccc2)CCCC1 | 27 | 1 | -11 | -9 | 40* | -26
O=C(COc1ccccc1)NCC(=O)Nc1cccc(S(=O)(=O)NC2=NCCC2)c1 | -7 | 0 | 3 | -4 | 1 | -7
CN(C)C(CNC(C(=O)Nc1ccc(F)cc1)c1ccccc1)c1ccccc1 (stereo not drawn) | 9 | 4 | -15 | -7 | 84* | -31
Cc1ccc(C(=O)C(C)OC(=O)Cn2[nH]c(=O)c3ccccc3c2=O)cc1C (stereo not drawn) | 10 | 3 | 2 | -3 | -6 | 5
CC(=O)NNC(=O)c1sc(=S)n(C)c1C | 10 | 19* | 9 | 8 | -3 | 10
COc1ccc(C(=O)Oc2ccc(N(C)S(=O)(=O)c3ccccc3)cc2)cc1[N+](=O)[O-] | -1 | 4 | 0 | -6 | 8 | -6
C=CCn1c(-c2ccccc2)c[nH]c1=S | 26 | 2 | -12 | -2 | -4 | 6
COc1ccccc1-c1ccc(/C=C2\C=CC(=O)O2)o1 | -4 | 28* | 17 | 27* | 20 | -13
O=C(Cc1c[nH]c2ccccc12)NCC(=O)Nc1ccc(F)c(F)c1F | -10 | 1 | -13 | -2 | -4 | 9
O=C(c1ccc(CN2CCOCC2)cc1)N1CCC(Cc2ccccc2)CC1 | 13 | 1 | -6 | -4 | 0 | -1
COc1ccc(CNC(=O)COC(=O)c2cc3ccccc3o2)cc1 | -20 | 0 | 21 | -2 | 29* | -13
CCCn1cc(CN2CCCC(C(=O)c3cccc(OC(C)C)c3)C2)c(C)n1 (stereo not drawn) | 11 | 4 | -1 | -11 | 39* | -28
COc1ccccc1N1CCN(Cc2nc(-c3ccc(F)cc3)oc2C)CC1 | 16 | 3 | 2 | -9 | 3 | 0
COC(=O)c1ccc(C[n+]2ccccc2)cc1 | -6 | 0 | 24* | -9 | -15 | 9
CCOc1ccc2c(c1)sc(N)[n+]2Cc1cc(C)cc2cccnc12 | 3 | 6 | 1 | -7 | 70* | -24
CCOC(=O)N1CCN(C(=O)c2ccc3c(c2)N=C(C)c2cc(Cl)ccc2S3)CC1 | 7 | 4 | -7 | -5 | 1 | -7
CCCCNC(=O)C1(C)CCC(=O)N1c1cc(C(C)(C)C)nn1C (stereo not drawn) | -2 | 0 | 32* | -6 | 5 | -2
CCc1ccc(OC(C)C(=O)Nc2ccc(S(=O)(=O)Nc3nccs3)cc2)cc1 (stereo not drawn) | -1 | 10 | -8 | 17* | 4 | 4
O=C1NC(=O)C2(N1)C(=O)c1cccc3cccc2c13 (stereo not drawn) | 1 | 100* | 20 | 49* | 6 | -9
CCCC(=O)N1CCC(Cc2ccccc2)CC1 | -12 | 0 | 17 | 6 | -12 | 13
